The results in this text go back to PubChem BioAssay AID2330 (Broad Institute, 2010).

About 2,800 (7.6%) of roughly 37,000 compounds were called active. Inconclusive results (about 1%) are left out. The sample as a whole holds a higher share of actives than the screen did. Unmarked numbers belong to inactive results. No stated cut-off is given here; in the data, active means inhibition above about 80%; inconclusive means no clear call, values can overlap the other calls; inactive means below that.

For orientation: inhibition means the drop in the measured response relative to a control, in per cent.

This assay can be described thus: NOMO-1 AML cell viability reduction, primary screen, STK33 inhibitor project, CellTiter-Glo luminescence (AID 2330). As to conditions: NOMO-1 AML viability, 72 h, hits give high values, concentration not given here.
With `C[C@H]1O[C@@H](O[C@H]2CC[C@]3(CO)C4CC[C@]5(C)[C@@H](C6=CC(=O)OC6)CC[C@]5(O)[C@@H]4CC[C@H]3C2)[C@H](O)[C@H](O)[C@@H]1O[C@@H]1O[C@H](CO)[C@@H](O)[C@H](O)[C@H]1O` (stereo not given in full), the inhibition is 119% (active). With `CCCCC/C=C\C/C=C\C/C=C\C/C=C\CCCCCC(=O)NCCO` the figure was 10.8%. On to `COc1c(C(C)C)cc2c(c1O)[C@@]1(C(=O)O)CCCC(C)(C)C1CC2` (stereo not given in full), for which the inhibition is 16%.

Consider `O=C(c1ccccc1)C12CN3CN(CN(C3)C1)C2`, for which the inhibition is -14.9%.

On to `C[C@H]1CCC/C=C/C2C[C@H](O)C[C@H]2[C@H](O)/C=C\C(=O)O1` (stereo not given in full), for which the inhibition was 122% (active).

`COC1=C[C@@H]2[C@@H]3Cc4ccc(OC)c(O)c4[C@]2(CCN3C)CC1=O`: the inhibition was -7.75%. Regarding `COc1ccccc1N1C(=O)NC(=O)C(CCc2ccncc2)(Cc2cccc3ccccc23)C1=O` (stereo not given), the inhibition is 32.3%. In the case of `Cc1ncsc1CCCl`, the inhibition is 11.2%. For `COc1ccc2[nH]cc(CCNCc3ccc(Br)cc3)c2c1` the value was 48.6%; for `CCCCn1c(C)c(C(C)=O)c2c(OCC(=O)O)c(Cl)c(Cl)c(Cl)c21`, -7.33%; for `C=CC(C)(C)c1cc2cc3c(cc2oc1=O)O[C@H](C(C)(C)O)C3`, 45.2%. With `COC1=CC23CCN(C)[C@H](Cc4cc(OC)c(OC)cc42)C3=CC1=O` the figure was 24.6%; with `CCCN(C/C=C/I)C1CCc2ccc(O)cc2C1` (stereo not given), 31.2%. With `CCCCCCCCCCCCCC(=O)O[C@@H]1[C@@H](C)[C@@]2(O)[C@@H](C=C(CO)C[C@]3(O)C(=O)C(C)=C[C@@H]23)[C@@H]2C(C)(C)[C@]12OC(C)=O` the figure was 98.2% (active); with `CC(C)Nc1nc(Cl)nc(NC(C)C)n1`, 8.29%. As for `Cc1cc(OCc2cc(C(=O)O)oc2C)c2c3c(c(=O)oc2c1)CCCC3`, the inhibition was 0.325%. For `c1ccc2c(c1)[I+]c1ccccc1-2` the value was 141% (active); for `CC(C)c1ccc2c(c1O)CC[C@H]1C3=C(CC[C@]21C)C(=O)OC3`, 24.4%; for `COc1ccc(CNCc2nc3ccccc3c(=O)n2-c2ccc(F)cc2)cc1`, 23.8%.

In the case of `O=C(Nc1ccc2c(C(F)(F)F)cc(=O)oc2c1)c1nc2ncccn2n1`, the inhibition was 7.98%.
